# JMJD2E inh: qHTS Assay for Inhibitors of Human Jumonji Domain Containing 2E (JMJD2E). Lysine-specific demethylase 4E (Homo sapiens), B2RXH2. JMJD2E catalytic domain, FDH-coupled NADH fluorescence (FDH is formaldehyde dehydrogenase). Potency, µM (doses to about 57.1 µM), inactives show top-dose activity change, negative = inhibition, most hits filed as inhibitors. actives 1.6% (n = 230,000). AID 2147, 2009; active = well fitted inhibition curve with a large enough effect, not every such curve was filed as active; inconclusive = small, poorly fitted or top-dose-only effect, or another doubt; inactive = no such curve, though single readings can be large or run the other way;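 also: potency is read from the fitted curve at half-maximal effect; 0% = wells with enzyme and -100% = buffer wells without enzyme; nearly all actives have a fitted effect of over 50% in size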
# Target sequence (B2RXH2 1-337 limits assumed): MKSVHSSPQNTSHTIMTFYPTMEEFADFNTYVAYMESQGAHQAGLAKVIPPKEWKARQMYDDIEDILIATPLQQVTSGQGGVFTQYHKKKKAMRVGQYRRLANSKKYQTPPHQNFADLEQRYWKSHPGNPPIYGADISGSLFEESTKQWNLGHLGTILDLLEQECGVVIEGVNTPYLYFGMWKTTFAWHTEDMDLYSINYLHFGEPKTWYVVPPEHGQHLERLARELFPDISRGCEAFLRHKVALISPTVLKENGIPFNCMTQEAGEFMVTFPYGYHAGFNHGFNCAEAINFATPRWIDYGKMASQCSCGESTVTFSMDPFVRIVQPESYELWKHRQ
# Sfp inh: qHTS Assay for Inhibitors of Bacillus subtilis Sfp phosphopantetheinyl transferase (PPTase); 4'-phosphopantetheinyl transferase ffp (Bacillus subtilis), Q9F4F7; Biochemical Sfp PPTase activity, qHTS; Potency, µM, for inactives: largest response in the series, negative = inhibition, hits mostly inhibitors; actives 3.5% (n = 310,000); AID 1490, 2009;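 also: the enzyme is Sfp with the accession as filed and its product quenches rhodamine fluorescence; potency is read from the fitted curve at half-maximal effect; 0% = enzyme reaction without inhibitor and -100% = no enzyme wells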
#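 Fluorescence-quenching assay with 15 nM Sfp, 5 uM rhodamine-CoA and 12.5 uM BHQ-2-labelled ybbR peptide in pH 7.6 Hepes/MgCl2 buffer. Enzyme was pre-incubated with compound for 15 min at room temperature. Rate was taken from the 30-min fluorescence change (525/598 nm).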
# Tau ThT inhib: qHTS for Inhibitors of Tau Fibril Formation, Thioflavin T Binding; recombinant tau K18 P301L, heparin-induced fibrillization, ThT fluorescence; Potency, µM (top dose mostly 57.4 µM), without a hit: top-dose activity, negative = inhibition, most hits filed as inhibitors; actives 2.1% (n = 270,000); AID 1460, 2008; also: potency is read from the fitted curve at half-maximal effect; nearly all actives have a fitted effect of over 55% in size
# Target sequence (P10636 561-689 P618L limits assumed): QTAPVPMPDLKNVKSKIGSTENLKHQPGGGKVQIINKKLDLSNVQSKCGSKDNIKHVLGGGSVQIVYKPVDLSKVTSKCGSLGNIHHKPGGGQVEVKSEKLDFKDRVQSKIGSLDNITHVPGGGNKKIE
#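 Aggregation was driven by heparin (20 uM final) acting on recombinant tau […] bearing P301L in 100 mM sodium acetate pH 7; fibrils were detected with Thioflavin T.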
# Coupling enz: qHTS Assay for Inhibitors of Fructose-1,6-bisphosphate Aldolase from Giardia Lamblia: Coupling assay counterscreen; coupling enzyme system counterscreen, AmpLite Red fluorescence; activity change, negative = inhibition, % at 58.2 µM, hits read low; actives 0.67% (n = 290,000); in the data active = activity change below about -30%
#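 Counterscreen lacking aldolase: glyceraldehyde-3-phosphate coupling-enzyme reagent preincubated 10 min at RT with compound (at 57.5 uM final), then substrate/coupling system with AmpLite Red added; fluorescence read at 525/598 nm after 20 min RT.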
# Tau fluor cs: Counterscreen qHTS for Inhibitors of Tau Fibril Formation, Fluorescence Polarization; tau K18 P301L (four-repeat tau fragment) Alexa594 fluorescence, heparin fibrillization; Potency, µM (doses to about 57.7 µM), for the others: at the highest dose activity change, negative = decrease; actives 0.93% (n = 280,000); AID 1463, 2008; also: potency is read from the fitted curve at half-maximal effect; nearly all actives have a fitted effect of over 55% in size
#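 Human K18 P301L tau (15 uM unlabeled plus 0.24 uM Alexa 594-labeled, final) in 100 mM sodium acetate pH 7 was mixed with compound and 20 uM heparin and incubated 6 hr at 37 C.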
# Tau FP inhib: qHTS for Inhibitors of Tau Fibril Formation, Fluorescence Polarization | Potency, µM (titrated, usually from 57.7 µM), without a hit: at the top dose activity, negative = inhibition, hits mostly inhibitors | K18 P301L tau heparin fibrillization, Alexa594 FP, 6 h | AID 1468, 2008 | actives 0.39% (n = 280,000); also: potency is read from the fitted curve at half-maximal effect; nearly all actives have a fitted effect of over 55% in size
#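 Quantitative HTS format: compounds meet 15 uM recombinant K18 P301L tau and Alexa 594-tau tracer in 100 mM sodium acetate pH 7; 20 uM heparin triggers fibrillization at 37 C over 6 hr; FP gives the signal.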
# Numbers without * were called inactive; ? = inconclusive; · = no result given; ! = a repeat was not active; [ ] = remark or other dose. Only some compounds are listed: those with a hit (about 5.3% of all), similar ones and a draw of the others. Unless noted, calls follow the shape of the dose curve; as a rule, active = well fitted curve in the direction sought with a large enough effect; inconclusive = small, poorly fitted or top-dose-only effect, or another doubt; inactive = no such curve, though single readings can be large; an effect the other way counts as inactive or inconclusive. Unless noted, % is scaled to controls: 0 for no effect and ±100 for the full control effect.
SMILES,JMJD2E inh,Sfp inh,Tau ThT inhib,Coupling enz,Tau fluor cs,Tau FP inhib
CCCCN(CCCNC(=O)c1cc(Nc2ccc(OC)cc2)nc2ccccc12)Cc1ccccc1,·,·,-15%,·,4µM*[quencher],5%
Cc1ccc(C)c(NS(=O)(=O)c2ccc3c(c2)n(C)c(=O)n3C)c1,·,·,-4%,·,-9%,-3%
CCOC(=O)c1c(C)n(-c2ccc(C)cc2)c2ccc(OCC(O)CN3CCN(C)CC3)cc12 (centres undefined),?,40µM*,?,0,-8%,8%
CC(C)=CC(=O)Oc1ccc(C(=O)N(C)c2ccccc2I)cc1,·,5%,·,-1,·,·
O=C(Cc1cc(=O)[nH][nH]1)N/N=C/C=C/c1ccccc1,6%,10%,13µM*,0,-22%,?
N#CC1=C2SCC(O)(c3ccccc3)N2C(=O)CC1c1ccccc1 (centres undefined),-4%,56µM*,?,-6,-22%,6%
O=C(NC1CCCC1)c1ccc2nc[nH]c2c1,1%,7%,0%,0,7%,1%
Cc1ccc(NC(=O)CN2C(=O)COc3ccc(S(=O)(=O)N4CCCCC4)cc32)cc1N(C)C,·,·,1%,·,-22%,3%
Cc1oc(-c2ccccc2Cl)nc1CN1CCCCC1c1cccnc1 (centres undefined),22µM*,2%,-9%,-3,-7%,3%
S=C(NNc1cccc(Cl)c1)NC1CCCCC1,3%,-3%,25µM*,-15,-28%,?
CCCCC1=CC2=CC(=O)C(C)(OC(=O)CC)C(=O)C2=CN1C1CCCCC1 (centres undefined),28µM*!,4%,?,-19,-5%[11.6 µM],-6%[11.6 µM]
N=C1/C(=C/c2cccn2Cc2ccc(Cl)cc2)C(=O)N=C2SC=CN12,-13%,40µM*,?,-1,-22%,-14%
COc1ccc(-n2nc(C(=O)NCCc3ccc(OC)c(OC)c3)c3c4ccccc4n(C)c3c2=O)cc1Cl,·,·,-3%,·,-18%,?
Cn1c(=O)[nH]c(=O)c2c1nc(Br)n2C/C=N/Nc1ccccc1,-4%,56µM*,-18%,-1,-14%,-11%
N#Cc1nc(NCCCCO)nc(Nc2ccccc2)n1,·,·,·,0,·,·
Cn1cccc1C(=O)N1CCC2(CC1)CCN(c1ccccn1)CC2,·,2%,·,1,·,·
COC(=O)CN1C(=O)[C@H]2[C@@H](c3ccc(C)o3)N3C(=O)CN(Cc4ccc(-c5ccccc5)cc4)C(=O)[C@@]3(C)[C@H]2C1=O,·,13µM*,·,-1,·,·
COC(=O)c1cc(NC(=S)NCc2ccc(Cl)cc2)cc(C(=O)OC)c1,-19%,-3%,11%,1,14µM*[quencher],18µM*
Cc1ccc(C(=O)N/C(=C\c2ccc(Cl)cc2)C(=O)NC2CCCCC2)cc1,·,·,-5%,·,-7%,-3%
c1ccc2c(-c3ccncc3)c[nH]c2c1,3%,11%,-12%,-3,-15%,2%
Cc1cc(C)nc(NC(=S)Nc2ccccc2)n1,-4%,5%,-2%,2,-3%,3%
CCCCC1=CC2=CC(=O)C(C)(OC(=O)CCc3ccccc3)C(=O)C2=CO1 (centres undefined),-4%,14%,25µM*!,2,?,?
C#CCSc1nccc(-c2nn(-c3ccc(C)cc3)ccc2=O)n1,?,79µM*,-19%,1,-14%,6%
C=CCn1c(=S)[nH]c2scc(-c3ccc(C)o3)c2c1=O,8%,28µM*,?,5,-21%,4%
COc1cccc(Cn2c(=O)n(Cc3ccccc3)c(=O)c3c2c2cc(OC)ccc2n3C)c1,·,·,2%,·,-9%,2%
SMILES,JMJD2E inh,Sfp inh,Tau ThT inhib,Coupling enz,Tau fluor cs,Tau FP inhib
Cc1ccc2cc3cc(C(=O)N(C)c4ccccc4C)oc3nc2c1,·,·,?,·,-9%,3%
COc1c(OC(C)=O)ccc(/C=C/c2ccc3cccc(OC)c3n2)c1[N+](=O)[O-],-8%,-3%,8.9µM*,-1,?,-1%
CCc1nn(CC(=O)NCC(C)c2ccccc2)c(=O)c2cc3c(OC)cccc3n12 (centres undefined),·,·,6%,·,13%,-4%
CC(=O)Nc1c(O)c2ccccc2[nH]c1=O,?,18µM*,-17%,-1,-12%,?
O=C(CS(=O)c1ccccc1[N+](=O)[O-])Oc1ccc(Br)cc1 (centres undefined),-4%,-6%,?,0,?,?
CCOC(=O)C1=C(C)NC2=C(C(=O)CC(C)(C)C2)C1c1cccc(C)n1 (centres undefined),?,3%,2%,-3,-1%,1%
CCN1CCN(CC(=O)N/N=C/c2cc(Br)cs2)CC1,·,79µM*,·,-2,·,·
S=c1[nH]c(-c2ccccc2)cn1/N=C/c1cccc2ccccc12,?,-11%,3.5µM*,-1,?,10%
COc1ccc(-c2csc(Nc3ncccc3C)n2)cc1OC,-3%,-11%,10µM*,0,?,12%
CN1CCN(C(=O)C2CCCCC2)CC1,·,4%,·,·,·,·
Cc1nc2ncccn2c1-c1csc(Nc2ccc(S(N)(=O)=O)cc2)n1,·,-20%,·,-6,·,·
CC(=O)c1ccc(C(=O)Nc2ccc(N3CCOCC3)cc2)cc1,11%,-7%,2.2µM*,-1,-22%,-16%
OC(CN1CCCCC1)Cn1c2ccccc2c2cc(Br)ccc21 (centres undefined),·,-9%,·,2,·,·
CN(C)CCNC=C(C(=O)Nc1ccc(Cl)cc1Cl)C(=O)Nc1ccc(Cl)cc1Cl,0%,?,3%,6,?,10µM*
CSc1nc(O)c(/C=C2\C=Nc3ccccc32)[nH]1,-4%,-4%,1%,-1,-5%,7%

# Screening results deposited in PubChem BioAssay by National Center for Advancing Translational Sciences (NCATS).
